Out of some 220,000 compounds screened, about 2,000 (0.91%) were called active. Inconclusive results (about 2%) are left out. Cut-off read from the data, not from the text of the source: inconclusive = inhibition above about 80% without an active follow-up result; inactive = below that; test concentration not stated here. The list is a sample of the results. Results with a measured potency or affinity are listed apart.
assay: M. tuberculosis H37Rv growth inhibitors, H37Rv strain (AID 1626); details: hits give high values, concentration not given here;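 note: bacteria incubated seven days before Alamar blue readout; 0% = bacteria only wells and 100% = bacteria with antibiotic wells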

SMILES	inhibition
COc1ccc(CCNCC(O)COc2cccc(Br)c2)cc1 (centres undefined)	-1.52% (inactive)
OC(CNCCc1ccccc1)COc1ccc(OCC(O)CNCCc2ccccc2)cc1 (centres undefined)	-6.51% (inactive)
CCN(CC)S(=O)(=O)c1ccc(N2CCOCC2)c(NC(=O)c2cccc3ccccc23)c1	11.2% (inactive)
CC1CN(C(=O)c2cccc(S(=O)(=O)N3CCOCC3)c2)CC(C)O1 (centres undefined)	-11.8% (inactive)
Cc1ccccc1-n1ncc(C(C)NC(=O)c2ccccc2)c1C (centres undefined)	-0.68% (inactive)
O=C(NCc1ccccc1)NC(=O)c1ccccc1	-2.58% (inactive)
COCCN=C1Sc2nc3ccc(C)cc3cc2CN1Cc1ccco1	-8.23% (inactive)
COCCN=C1Sc2nc3cc(C)c(C)cc3cc2CN1Cc1cccs1	10% (inactive)
Cc1c(-n2cc(C(=O)O)c(=O)c3cc(F)c(N4CCCC4)c(F)c32)c(=O)n(-c2ccccc2)n1C	3.58% (inactive)
O=C(O)c1cn(-c2ccc(F)c(F)c2)c2c(F)c(F)c(F)c(F)c2c1=O	6.77% (inactive)
COC(=O)c1c(N2C(=O)[C@H]3[C@@H](C2=O)[C@]2(C(=O)Nc4c2ccc(C)c4C)N2CCC[C@@H]32)sc(C)c1C	4.68% (inactive)
CN(C)c1ccc(/C=N/N=C(N)N)cc1[N+](=O)[O-]	-2.01% (inactive)
O=c1c2cc(NC(=S)N3CCCC3)ccc2nc2n1CCCCC2	5.39% (inactive)
O=C(O)C12C[C@H]3C[C@@H](C1)CC(n1ncc(N4CCN(c5ccccc5)CC4)c(Cl)c1=O)(C3)C2	-7.44% (inactive)
CCc1ccc(N=CC2=C(O)CC(c3ccco3)CC2=O)cc1 (centres undefined)	81% (inactive)
Cc1ccc(N=CC2=C(O)CC(c3ccco3)CC2=O)cc1 (centres undefined)	-4.64% (inactive)
COC(=O)c1[nH]c2cccc(OC)c2c1NC(=O)CCN1CCC(C(N)=O)CC1	-3.72% (inactive)
O=C(O)c1ccc(-c2nc(-c3ccccc3)cs2)cc1	-1.73% (inactive)
O=C(O)c1ccc(-c2nc(-c3ccc(Cl)c(Cl)c3)cs2)cc1	8.4% (inactive)
CNC(=O)c1csc(-c2ccncc2)n1	-3.82% (inactive)
CNC(=O)c1csc(-c2ccc(C)cc2)n1	-5.14% (inactive)
CC(C)OCCCNS(=O)(=O)c1ccc2c(c1)OCCO2	2.36% (inactive)

SMILES	inhibition
CN(C(=O)CO/N=C/c1ccc(OC(F)F)cc1)C1CCS(=O)(=O)C1 (centres undefined)	8.36% (inactive)
CCOc1ccc(-c2cc(CCCC(=O)NCCCOC)no2)cc1	4.11% (inactive)
CCOc1ccc(-c2cc(CCCC(=O)NCCc3ccccc3)no2)cc1	4.69% (inactive)
CCOc1ccc(-c2cc(CCCC(=O)NCCC(C)C)no2)cc1	-2.14% (inactive)
CCOc1ccc(-c2cc(CCCC(=O)Nc3cc(OC)ccc3OC)no2)cc1	9.58% (inactive)
CN(C)c1nc(-c2ccccn2)nnc1-c1ccccc1	68% (inactive)
C=CCNc1nc(-c2ccccn2)nnc1-c1ccccc1	37% (inactive)
Cc1ccn(C(=O)c2cc3c(C)nn(-c4ccccc4)c3s2)n1	10.1% (inactive)
CC(C)(O)C(=O)NNC(=S)Nc1ccc(F)c(Cl)c1	14.7% (inactive)
O=C1c2ccccc2NC(c2ccc3c(c2)OCCO3)N1c1ccc2c(c1)OCCO2 (centres undefined)	-7.93% (inactive)
COC(=O)C1=C(SC)N(c2ccc(OC)cc2)C(c2ccccc2)CC1=O (centres undefined)	-3.65% (inactive)
Cc1ccc(N2C(=O)C(CN(C)C)C2c2ccccc2)cc1 (centres undefined)	-4.35% (inactive)
Cc1ccc(N2C(=O)C(CN3CCCC3)C2c2ccccc2)cc1 (centres undefined)	27.1% (inactive)
COc1ccc(N2C(=O)C3CCCN3C2c2ccccc2F)cc1 (centres undefined)	-5.95% (inactive)
O=C(O)C1CC(=O)N(c2ccc3c(c2)OCCO3)C1 (centres undefined)	5.06% (inactive)
O=C(NN1CCOCC1)c1cc(-c2ccc(Br)cc2)nc2ccccc12	7.15% (inactive)
CC(=O)NCCC(=O)Nc1ccc(F)cc1C	-1.47% (inactive)
Cc1nn(-c2cccc([N+](=O)[O-])c2)c(N)c1-c1ccccc1	7.18% (inactive)
COCCNc1nc(-c2ccc(OC)cc2)c(-c2ccc(OC)cc2)s1	15.7% (inactive)
Cc1csc(Cn2c(CN(C)C)nc3ccccc3c2=O)n1	5.39% (inactive)
COc1cc([N+](=O)[O-])cc(CN2CCCCC2)c1O	2.21% (inactive)
O=C(CN1CCc2ccccc2C1)NC1CCCC1	-13.6% (inactive)

SMILES	inhibition
CCC(=O)N(Cc1c(C)nn(-c2ccccc2)c1Cl)c1ccc(Cl)cc1	8.67% (inactive)
CC(=O)N(Cc1c(C)nn(-c2ccccc2)c1Cl)c1ccc(Cl)cc1	-13.6% (inactive)
CCn1cc(C(=O)OCC(=O)c2ccc(Cl)cc2)c(=O)c2ccc(C)nc21	-8.38% (inactive)
O=C1CC(c2ccc(F)cc2)Sc2nc(C34CC5CC(CC(C5)C3)C4)nn21 (centres undefined)	5.92% (inactive)
Cc1ccc(SCn2nnc3ccccc3c2=O)c(C)c1	-6.38% (inactive)
COc1ccc2nc(/C=N/NC(=O)[C@@H]3CCCN3C(=O)OC(C)(C)C)ccc2c1	-1.11% (inactive)
Clc1ccc(-c2nnc(NC3=NCCCCC3)o2)cc1	-12.1% (inactive)
CC(=O)Nc1ccc2c(c1)CCCC2	0.76% (inactive)
O=C(COc1ccccc1)Nc1nnc(-c2ccccc2)o1	12.6% (inactive)
O=C(COc1ccc(Cl)cc1)Nc1nnc(-c2ccco2)o1	0.85% (inactive)
O=C(NCc1nnc2n1CCCCC2)c1ccc(Cl)cc1Cl	-8.85% (inactive)
CC(=O)Nc1cccc(-c2nnc(-c3ccccc3)o2)c1	-12.3% (inactive)
CCN(CC)S(=O)(=O)c1ccc(N=N/C(C(C)=O)=C(/C)O)cc1	-10.5% (inactive)
Cc1c(C#N)c(N=CN(C)C)c(C(=O)c2ccc(Br)cc2)n1-c1ccc(Cl)cc1	1.78% (inactive)
CCn1c(C)nc2cc(S(=O)(=O)N3CCCCC3)ccc21	-10.8% (inactive)
CC(=O)O[C@@H]1[C@H]2[C@@H](C[C@@H](C)[C@@H]3C=CC(=O)[C@@]13C)OC(=O)[C@@H]2C	-0.99% (inactive)
CC(=O)O[C@@H]1[C@H]2[C@@H](C[C@@H](C)[C@@H]3CCC(=O)[C@@]13C)OC(=O)[C@@H]2C	-3.15% (inactive)
C=C1C(=O)O[C@@H]2C[C@@H](C)[C@H]3C=CC(=O)[C@]3(O)C[C@@H]12	-7.5% (inactive)
C=C1C(=O)O[C@H]2[C@H]1[C@H](OC(=O)CC(=O)O[C@@H]1C[C@@H](C)[C@@H]3C=CC(=O)[C@@]3(C)[C@H]3OC(=O)C(=C)[C@H]13)C[C@@H](C)[C@H]1C=CC(=O)[C@]12C	-7.78% (inactive)
C[C@@H]1C[C@@H]2OC(=O)[C@]3(C)[C@H]2[C@@H](OC3(C)O)[C@]2(C)C(=O)C=C[C@H]12 (some centres undefined)	-4.34% (inactive)
